According to PubChem BioAssay (NCI):
Compounds without any hit were thinned out: in the full panel of roughly 83,000, 20% have a hit.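 Single-dose data. Exposure time 48 hours. Values below 10 considered active.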 Values without a mark were called inactive. Active and inactive are the calls of the source.

How the values were obtained:
Assay in all cases: NCI-60 one-dose screen, 48 h (100 = growth as untreated, 0 = no growth, -100 = all killed)
Settings in all cases: 10 µM unless noted
NCI-H23 lung = test system: NCI-H23 lung
NCI-H226 lung = test system: NCI-H226 lung
NCI-H322M lung = test system: NCI-H322M lung
HOP-62 NSCLC = test system: HOP-62 NSCLC
NCI-H460 lung = test system: NCI-H460 lung
NCI-H522 lung = test system: NCI-H522 lung
A549/ATCC NSCLC = test system: A549/ATCC NSCLC
786-0 renal = test system: 786-0 renal
COLO 205 colon = test system: COLO 205 colon

Compound | growth (NCI-H23 lung) | growth (NCI-H226 lung) | growth (NCI-H322M lung) | growth (HOP-62 NSCLC) | growth (NCI-H460 lung) | growth (NCI-H522 lung) | growth (A549/ATCC NSCLC) | growth (786-0 renal) | growth (COLO 205 colon)
Nc1nc(N)c2c(n1)NC(c1ccc(C(F)(F)F)cc1)CC(c1ccc(Nc3nc(NCCO)nc(N4CCOCC4)n3)cc1)=N2 (configuration not stated) | 72.8% | 70.2% | 95.6% | 47.1% | 48.3% | 52.5% | 74.4% | 62.7% | 71.1%
COc1ccc(/C=C/C(=O)c2cc(S(N)(=O)=O)c(OC)cc2OC)cc1 | 74.7% | 100% | 77.2% | 83% | 69.8% | 78% | 84.3% | 88.1% | 92.6%
O=C(Nc1cccc(Cl)c1)Nc1nc2ccc([N+](=O)[O-])cc2o1 | 12.6% | 29% | 17.4% | 22.2% | 7.51% (active) | -0.721% (active) | 17.2% | 28% | -5.17% (active)
Cc1nn(-c2ccccc2)c2ncnc(N/N=C/c3cccc(O)c3)c12 | 61.3% | 80.5% | 73.1% | 44.3% | 15.7% | 25.4% | 57.7% | 66.7% | 57.1%
NC(N)=Nc1ccc(Oc2cccc(Nc3ccc(Cl)c(C(F)(F)F)c3)c2)cc1 | 47.4% | 53.3% | 61.9% | 13.4% | 2.61% (active) | 49% | 57.4% | 53% | -4.28% (active)
COc1cc(-c2nc3sccn3c2-c2ccnc(S(C)(=O)=O)n2)ccc1F | 92.4% | 94.5% | 89.3% | 108% | 100% | 93.4% | 94.2% | 102% | 114%
N#Cc1cn(Cc2ccc(Cl)cc2Cl)c(C(=O)c2ccc(Br)cc2)c1N | 93.8% | 75.6% | 95% | 82.6% | 95.9% | 91.2% | 98.2% | 99.1% | 114%
CCO/C=N/C1=C(C#N)C(c2ccc(F)cc2)c2sc3c(C)cccc3c2O1 (configuration not stated) | 27.1% | 54.3% | 37.6% | 28.3% | 4.32% (active) | 7.88% (active) | 22.4% | 20.2% | 15.5%
NC(N)=Nc1ccc(Oc2cccc(Nc3ccc(Br)c(C(F)(F)F)c3)c2)cc1 | 13.8% | 39.2% | 44.8% | -37.1% (active) | -66.9% (active) | 15% | 33.7% | 32.7% | -31.2% (active)
Cc1cc2ncc(-c3cc4ccccc4c(N4CCN(C)CC4)n3)nc2cc1C | 70.7% | 91.9% | 47.7% | 82.9% | -77.9% (active) | 75.5% | 54% | 61.3% | -57.9% (active)
NC(N)=Nc1ccc(Oc2cccc(Nc3cccc(C(F)(F)F)c3)c2)cn1 | -2.6% (active) | 20.1% | 14.7% | 3.3% (active) | -76.8% (active) | -34.6% (active) | 35.8% | 33.7% | -47.3% (active)
CCNC(=O)N1CCc2cc(OC)c(OCCc3ccc(OC)c(N)c3)cc2C1c1cc(C)c(C)cc1C (configuration not stated) | 41.8% | 44.7% | 53.6% | 34.2% | 4.34% (active) | 5.26% (active) | 19.6% | 23.3% | 55.9%
NC(N)=Nc1ccc(Oc2cccc(Oc3ccc(Cl)c(C(F)(F)F)c3)c2)cn1 | -83.5% (active) | -73.4% (active) | -6.46% (active) | -56% (active) | -78.8% (active) | -67.9% (active) | -67.1% (active) | -82% (active) | -68.2% (active)
C#C[C@]1(O)CC[C@H]2[C@@H]3CC=C4c5sc(-c6cccc(O)c6)nc5CC[C@]4(C)[C@H]3CC[C@@]21C | -26.8% (active) | -29.4% (active) | -5.55% (active) | -20.8% (active) | -52.9% (active) | 3.14% (active) | -16.2% (active) | -57.6% (active) | -25.3% (active)
CN(C)CCCOc1ccc2c(c1)CN(C(=O)c1cc(C(=O)N3Cc4cccc(F)c4C3)ccc1O)C2 | 102% | 97.2% | 105% | 120% | 105% | 97.7% | 101% | 108% | 109%
Cn1cc(-c2nc(N)nnc2-c2c[nH]c3ccccc23)c2cc(Br)ccc21 | 17% | 60.3% | 41.9% | 45.9% | 12.6% | -2.27% (active) | 50.8% | 43.5% | 9.53% (active)
COc1cc(OC)c(S(N)(=O)=O)cc1C(=O)/C=C/c1ccc(C)cc1 | 8.61% (active) | -2.47% (active) | 34.6% | 11.9% | -3.51% (active) | 11% | 22.5% | 19.9% | 17%
CC(O)c1cc2ccccc2c(=O)o1 (configuration not stated) | 99.8% | 89.2% | 103% | 105% | 104% | 98.6% | 102% | 101% | 112%
O=C1/C(=C/C=C/c2ccco2)SC(=S)N1C1CCCCC1 | 91.3% | 105% | 97.4% | 102% | 95.7% | 75.9% | 86.8% | 106% | 72.9%
Cc1cccc(/C=C/C(=O)Nc2ncc(Cc3cccc(C)c3)s2)c1 | 30.4% | 17.7% | 39.9% | 32.1% | 8.64% (active) | -43.2% (active) | 31.1% | 21.3% | -0.745% (active)
Nc1nc(-c2cccc([N+](=O)[O-])c2)c(N=Nc2ccccc2)s1 | 70.2% | 73.1% | 76.2% | 80.6% | 56.6% | 48.6% | 60% | 59.7% | 63.1%
COc1ccc2[nH]cc(-c3csc4nc(-c5ccccc5)cn34)c2c1 | 30.8% | 31.4% | 64.6% | 24.5% | 2.01% (active) | -34% (active) | 29.9% | 51.6% | -32.6% (active)
COC(=O)c1[nH]nc2c1C1(C(=O)c3cccc4cccc1c34)C(C#N)=C(N)O2 (configuration not stated) | 95% | 91.8% | 94.1% | 97.5% | 105% | 100% | 98.2% | 99.5% | 110%
O=C(CCn1cc[n+](CC(=O)c2ccc(-c3ccccc3)cc2)c1)Nc1cccc2cccnc12 | 81.1% | 83.3% | 92.2% | 102% | 91.9% | 48% | 94.4% | 97.7% | 72.8%
Nc1nc(N)c2c(n1)NC(c1ccc(Cl)cc1)CC(c1ccc(Nc3nc(NCCO)nc(N4CCOCC4)n3)cc1)=N2 (configuration not stated) | 85.2% | 82% | 95.5% | 80.2% | 79.8% | 65.8% | 86.3% | 67.8% | 72.6%
CC(C)c1ccc(NCc2cn(-c3ccc(C(=O)O)cc3)nc2-c2cc(C(F)(F)F)cc(C(F)(F)F)c2)cc1 | 83.2% | 85.8% | 85.1% | 94.9% | 83% | 85% | 79.8% | 90.7% | 96.5%
COc1cc(OC)c(S(N)(=O)=O)cc1C(=O)/C=C/c1ccc(Cl)cc1 | 6.85% (active) | -26% (active) | 16.3% | 9.71% (active) | -11.2% (active) | -6.47% (active) | 6.83% (active) | 13.8% | -30% (active)
COc1ccc(-c2nc3cc(Cl)c(Cl)cc3n2CC(=O)N=Nc2c(O)[nH]c3ccc(OC)cc23)cc1 | 38.7% | -38.3% (active) | 80.4% | 43.2% | 56.1% | 69.3% | 59.8% | 82.5% | 31.9%
